Compounds without any hit were thinned out: in the full panel of roughly 79,000, 15% have a hit. The source made the active and inactive calls. No stated cut-off is given here; in the data, active means growth inhibition above about 70%; inactive means the rest.
Experiments:
[1] = NCI Yeast Anticancer Drug Screen. Data for the rad50 strain (AID 155);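 further: 0% = growth of vehicle-only cultures of the same strain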; details: S. cerevisiae rad50 strain growth inhibition; at 50.0 µM; active compounds read high
Summary of the method: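 Relative growth inhibition (compound vs vehicle) was measured in yeast with a defined repair-gene alteration.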

[2] = NCI Yeast Anticancer Drug Screen. Data for the mec2-1 strain (AID 157); details: S. cerevisiae mec2-1 strain, at 50.0 µM, active compounds read high
Summary of the method: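 Cells of the genetically defined mec2-1 yeast strain are incubated with test compound. Inhibition of growth is calculated against vehicle-treated controls.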

[3] = NCI Yeast Anticancer Drug Screen. Data for the sgs1 mgt1 strain (AID 161);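 further: 0% = growth of cultures given vehicle only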; details: S. cerevisiae sgs1 mgt1 strain, at 50.0 µM, active compounds read high
Summary of the method: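 Test agents were incubated with a DNA-repair-mutant yeast strain. Growth was then read and compared against vehicle-treated controls.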

[4] = NCI Yeast Anticancer Drug Screen. Data for the cln2 rad14 strain (AID 165);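 further: 0% = growth equal to vehicle treated cultures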; details: S. cerevisiae cln2 rad14 strain, at 50.0 µM, active compounds read high
Summary of the method: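 The screen exposed genetically defined yeast (cln2 rad14) to test compounds and scored growth inhibition relative to vehicle-treated controls.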

[5] = NCI Yeast Anticancer Drug Screen. Data for the bub3 strain (AID 167); details: S. cerevisiae bub3 mutant strain, at 50.0 µM, active compounds read high
Summary of the method: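 Screening used yeast with an engineered genetic alteration affecting cell cycle control. Compound-exposed cultures were compared with vehicle cultures, and reduced growth was taken as inhibition.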

[6] = NCI Yeast Anticancer Drug Screen. Data for the mlh1 rad18 strain (AID 175); details: S. cerevisiae mlh1 rad18 strain growth inhibition; at 50.0 µM; active compounds read high
Summary of the method: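 Compound-treated yeast growth, normalised to vehicle controls. Strain bears defined DNA repair mutations.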

Measured: growth inhibition

CC(=O)OCC1OC(OC(C)=O)C(NC(=S)N(C)N=O)C(OC(C)=O)C1OC(C)=O (stereo not given)
inactive: [1] 0.65% | [2] -8.4% | [3] -16.9% | [4] 12.4% | [5] -19.3% | [6] -40.3%

CC(NC(=O)NC(C)(C)C)NC(=O)C(N)CC(=O)O (stereo not given)
inactive: [1] -51.8% | [2] -20.1% | [3] -25.4% | [4] 19.4% | [5] 12.7% | [6] -20.4%

CC(=O)C1=C(O)/C(=C/c2ccccc2)NC1=O
inactive: [1] 8.05% | [2] 5.15% | [3] -6.3% | [4] -35.5% | [5] -13.2% | [6] -3.2%

CCCCCCCCCCCCCCCC[N+](C)(C)CC#CCCl
inactive: [1] -3.15% | [3] 48.6% | [6] 48.8%
active: [2] 99.5% | [4] 98.7% | [5] 99.3%

C=C1CCCCCCCCCCC1S(=O)c1ccccc1 (stereo not given)
inactive: [1] 14.5% | [2] 14.3% | [3] 4.15% | [4] -6.6% | [5] -5.4% | [6] 31.5%

COc1ccc(CSC(=S)Nc2ccc(F)c(C)c2)cc1
inactive: [1] 20.8% | [2] 14.4% | [3] 17.1% | [4] 28.1% | [5] 5.1% | [6] 10.6%

CC1=NN(c2ccccc2)C(=O)/C1=C\c1ccc([N+](=O)[O-])cc1
inactive: [1] 25.9% | [2] 29.1% | [3] 28.4% | [4] 18.9% | [5] 18.4% | [6] 19.5%

CC(=O)OCC(OC(C)=O)C(OC(C)=O)C(OC(C)=O)c1cnn(-c2ccccc2)n1 (stereo not given)
inactive: [1] 4.05% | [2] 12.7% | [3] -20% | [4] -22.8% | [5] 5.6% | [6] 6%

CN1N=C(c2ccncc2)OC1c1ccc(C(F)(F)F)cc1 (stereo not given)
inactive: [1] 13.9% | [2] -20.6% | [3] 1.35% | [4] 11.3% | [5] -19.6% | [6] -12.5%

CC(C)C1NC(=O)c2ccccc2S1 (stereo not given)
inactive: [1] 27.8% | [2] -15.9% | [3] -3.55% | [4] 26.1% | [5] 10.7% | [6] 44%

CC1(C)CC([NH-])(C(=O)O)CC(C)(C)N1O.CC1(C)CC([NH-])(C(=O)O)CC(C)(C)N1O.[Pt+2]
inactive: [1] -5.65% | [2] -8.75% | [3] -6.5% | [4] -45.6% | [5] -1.05% | [6] -23.8%

Cc1noc(C)c1CCCOC1COc2ccccc2OCCOCCOc2ccccc2OC1
inactive: [1] -4.7% | [2] -7.15% | [3] -5.8% | [4] -21.1% | [5] -9.15% | [6] -5.25%

Cc1cccnc1Br
inactive: [1] -25.2% | [2] -9.85% | [3] -5.05% | [4] -29.6% | [5] -5.65% | [6] -26.1%

Cn1c(=O)oc2cc(C(=O)CN3CCN(Cc4ccc5c(c4)OCO5)CC3)c(Cl)cc21
inactive: [1] 29.5% | [2] 26.4% | [3] 61.8% | [4] 26.1% | [5] 53.4% | [6] 23.1%

Cc1ccc2nc(NC(=O)OCc3ccccc3)sc2c1
inactive: [1] 4.1% | [2] 20.1% | [3] -11.8% | [4] 6.95% | [5] 8.6% | [6] 9.65%

Cc1nc([N+](=O)[O-])cn1/C=C/Cn1cc([N+](=O)[O-])nc1C
inactive: [1] -3.25% | [2] -18.9% | [3] 5% | [4] 6.65% | [5] -25.7% | [6] 4.8%

COc1cc(O)c(C(C)c2ccccc2)cc1N=O (stereo not given)
inactive: [1] -9.45% | [2] -11.6% | [3] -4.4% | [4] 4.15% | [5] 11.8% | [6] -6.15%

O=S1c2ccccc2N=C(c2ccc3ccccc3c2)CC1c1ccccc1F (stereo not given)
inactive: [1] -1.1% | [2] -2.95% | [3] 12.3% | [4] 4.45% | [5] 2.45% | [6] 6.8%

Nn1cnc2nccnc2c1=O
inactive: [1] 1% | [2] 4.65% | [3] -10.7% | [4] -17.4% | [5] 2.4% | [6] -5.6%

N#C/C(=C\c1ccccc1)C(NO)Nc1ccccc1 (stereo not given)
inactive: [1] -31.1% | [2] -10.2% | [3] -1.4% | [4] 0.05% | [5] 6.65% | [6] -14.8%

Source: PubChem BioAssay (NCI)
